Source: PubChem BioAssay (EPA / NIEHS)
Active and inactive are the calls of the source. Rule for the calls: active = hit-call score of the fitted dose curve at least 0.9, where 1 is the maximum; inactive = score below 0.9.

How the values were obtained:
[1] = read-out: growth arrest and DNA damage 45 (GADD45A), GADD45A (gene 1647); assay: LTEA_HepaRG_GADD45A: Life Technologies and Expression Analysis (LTEA) Assay for growth arrest and DNA damage 45 (GADD45A) using HepaRG (AID 2283458); conditions: mRNA level, 48 h; actives raise or lower the signal
Procedure, shortened: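 Differentiated HepaRG cells exposed 48 h in serum-free induction medium to 8 concentrations, top 100 uM in half-log steps, 0.5% DMSO. GADD45A mRNA quantified by qRT-PCR, normalized to ACTB, GAPDH and POLR2A; bidirectional fit versus DMSO.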

[2] = read-out: Forkhead box O3 (FOXO3), FOXO3 (gene 2309); assay: LTEA_HepaRG_FOXO3: Life Technologies and Expression Analysis (LTEA) Assay for Forkhead box O3 (FOXO3) using HepaRG (AID 2283459); conditions: mRNA level, 48 h; actives raise or lower the signal
Procedure, shortened: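 Differentiated human HepaRG cells, 48 h post-plating, exposed in duplicate for 48 h in serum-free induction medium; 8-point half-log series from 100 uM in 0.5% DMSO. FOXO3 mRNA by TaqMan qRT-PCR, normalized to ACTB/GAPDH/POLR2A; bidirectional fit versus DMSO.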

[3] = read-out: ABC Transporter (ABCB1), ABCB1 (gene 5243); assay: LTEA_HepaRG_ABCB1: Life Technologies and Expression Analysis (LTEA) Assay for ABC Transporter (ABCB1) using HepaRG (AID 2283460); conditions: mRNA level, 48 h; actives raise or lower the signal
Procedure, shortened: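 HepaRG cells exposed in duplicate for 48 h in serum-free induction medium to eight half-log concentrations up to 100 uM in 0.5% DMSO. ABCB1 mRNA quantified by qRT-PCR, normalised to ACTB, GAPDH and POLR2A; fitted bidirectionally versus DMSO.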

[4] = read-out: growth arrest and DNA damage 45 (GADD45B), GADD45B (gene 4616); assay: LTEA_HepaRG_GADD45B: Life Technologies and Expression Analysis (LTEA) Assay for growth arrest and DNA damage 45 (GADD45B) using HepaRG (AID 2283461); conditions: mRNA level, 48 h; actives raise or lower the signal
Procedure, shortened: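 Values are bidirectional concentration-response fits against 0.5% DMSO controls. Underlying data: qRT-PCR mRNA levels in human HepaRG liver cells treated 48 h in serum-free induction medium, eight concentrations topping at 100 uM.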

[5] = read-out: ABC Transporter (ABCC3), ABCC3 (gene 8714); assay: LTEA_HepaRG_ABCC3: Life Technologies and Expression Analysis (LTEA) Assay for ABC Transporter (ABCC3) using HepaRG (AID 2283462); conditions: mRNA level, 48 h; actives raise or lower the signal
Procedure, shortened: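 Differentiated HepaRG liver cells receive test chemicals at eight concentrations (max 100 uM) for 48 h. Expression of ABCC3 is quantified by qRT-PCR against ACTB, GAPDH and POLR2A, and activity is fitted in both directions against the DMSO control.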

[6] = read-out: ABC Transporter (ABCB11), ABCB11 (gene 8647); assay: LTEA_HepaRG_ABCB11: Life Technologies and Expression Analysis (LTEA) Assay for ABC Transporter (ABCB11) using HepaRG (AID 2283463); conditions: mRNA level, 48 h; actives raise or lower the signal
Procedure, shortened: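 Differentiated human HepaRG cells in serum-free induction medium, dosed in duplicate for 48 h. Eight-point half-log series from 100 uM in 0.5% DMSO; ABCB11 mRNA by qRT-PCR, normalized to ACTB, GAPDH, POLR2A, fitted bidirectionally versus DMSO.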

[7] = read-out: ABC Transporter (ABCC2), ABCC2 (gene 1244); assay: LTEA_HepaRG_ABCC2: Life Technologies and Expression Analysis (LTEA) Assay for ABC Transporter (ABCC2) using HepaRG (AID 2283464); conditions: mRNA level, 48 h; actives raise or lower the signal
Procedure, shortened: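 Gene expression of ABCC2 was determined by qRT-PCR in HepaRG cells exposed 48 h to chemicals (highest 100 uM, half-log dilutions). Activity was fitted in both directions relative to 0.5% DMSO vehicle.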

[8] = read-out: Broad substrate specificity ATP-binding cassette transporter ABCG2 (Homo sapiens) (UniProt Q9UNQ0); assay: LTEA_HepaRG_ABCG2: Life Technologies and Expression Analysis (LTEA) Assay for ABC Transporter (ABCG2) using HepaRG (AID 2283465); conditions: mRNA level, 48 h; actives raise or lower the signal
Procedure, shortened: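 Differentiated HepaRG cells were exposed for 48 h in serum-free induction medium to 8 half-log concentrations, top 100 uM, in 0.5% DMSO. ABCG2 mRNA was measured by qRT-PCR, normalized to ACTB, GAPDH and POLR2A, with bidirectional fitting versus DMSO.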

[9] = read-out: ATP-citrate lyase (ACLY), ACLY (gene 47); assay: LTEA_HepaRG_ACLY: Life Technologies and Expression Analysis (LTEA) Assay for ATP-citrate lyase (ACLY) using HepaRG (AID 2283466); conditions: mRNA level, 48 h; actives raise or lower the signal
Procedure, shortened: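 Differentiated HepaRG cells exposed 48 h in serum-free induction medium to eight half-log concentrations up to 100 uM in 0.5% DMSO, duplicates. Transcript measured by Fluidigm TaqMan qRT-PCR, normalized to ACTB, GAPDH, POLR2A; bidirectional fit versus DMSO.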

[10] = read-out: Peroxisomal acyl-coenzyme A oxidase 1 (ACOX1) gene, ACOX1 (gene 51); assay: LTEA_HepaRG_ACOX1: Life Technologies and Expression Analysis (LTEA) Assay for Peroxisomal acyl-coenzyme A oxidase 1 (ACOX1) gene using HepaRG (AID 2283467); conditions: mRNA level, 48 h; actives raise or lower the signal
Procedure, shortened: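 HepaRG cells, plated 48 h then switched to serum-free induction medium, were exposed in duplicate for 48 h to 8-point half-log concentrations up to 100 uM in 0.5% DMSO. ACOX1 mRNA was measured by qRT-PCR, normalized to ACTB/GAPDH/POLR2A, and fitted bidirectionally versus DMSO.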

[11] = read-out: Alkaline Phosphatase, Placental (ALPP) gene, ALPP (gene 250); assay: LTEA_HepaRG_ALPP: Life Technologies and Expression Analysis (LTEA) Assay for Alkaline Phosphatase, Placental (ALPP) gene using HepaRG (AID 2283468); conditions: mRNA level, 48 h; actives raise or lower the signal
Procedure, shortened: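 Expression of ALPP was quantified by qRT-PCR against three housekeeping genes in human HepaRG cultures treated for 48 h with an eight-point concentration series up to 100 uM. Activity in either direction was fitted relative to 0.5% DMSO.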

[12] = read-out: Bcl-2 (BAD) gene, BAD (gene 572); assay: LTEA_HepaRG_BAD: Life Technologies and Expression Analysis (LTEA) Assay for Bcl-2 (BAD) gene using HepaRG (AID 2283469); conditions: mRNA level, 48 h; actives raise or lower the signal
Procedure, shortened: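 Differentiated HepaRG cells were exposed in duplicate in 0.5% DMSO for 48 h to eight-point half-log concentrations up to 100 uM. BAD mRNA was measured by Fluidigm TaqMan qRT-PCR, normalized to ACTB, GAPDH and POLR2A, and fitted bidirectionally against DMSO.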

[13] = read-out: Bcl-2 (BAX) gene, BAX (gene 581); assay: LTEA_HepaRG_BAX: Life Technologies and Expression Analysis (LTEA) Assay for Bcl-2 (BAX) gene using HepaRG (AID 2283470); conditions: mRNA level, 48 h; actives raise or lower the signal
Procedure, shortened: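 Differentiated HepaRG cells exposed 48 h in serum-free induction medium, eight half-log concentrations from 100 uM, in duplicate, 0.5% DMSO vehicle. BAX mRNA by TaqMan qRT-PCR, normalised to ACTB, GAPDH and POLR2A.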

[14] = read-out: adenosine kinase (ADK) gene, ADK (gene 132); assay: LTEA_HepaRG_ADK: Life Technologies and Expression Analysis (LTEA) Assay for adenosine kinase (ADK) gene using HepaRG (AID 2283471); conditions: mRNA level, 48 h; actives raise or lower the signal
Procedure, shortened: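 Following 48 h exposure of HepaRG cells in 0.5% DMSO (top concentration 100 uM, duplicate wells), ADK mRNA induction or suppression was measured by qRT-PCR, normalised to ACTB/GAPDH/POLR2A, and fitted bidirectionally relative to vehicle.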

[15] = read-out: Alpha-fetoprotein (AFP) gene, AFP (gene 174); assay: LTEA_HepaRG_AFP: Life Technologies and Expression Analysis (LTEA) Assay for Alpha-fetoprotein (AFP) gene using HepaRG (AID 2283472); conditions: mRNA level, 48 h; actives raise or lower the signal
Procedure, shortened: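 Differentiated human HepaRG cells exposed 48 h in serum-free induction medium, 8-point half-log series from 100 uM in 0.5% DMSO, duplicate. AFP mRNA by qRT-PCR, normalized to ACTB, GAPDH, POLR2A; bidirectional fit vs DMSO.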

[16] = read-out: BCL2L11 (gene 10018); assay: LTEA_HepaRG_BCL2L11: Life Technologies and Expression Analysis (LTEA) Assay for Bcl-2 (BCL2L11) gene using HepaRG (AID 2283473); conditions: mRNA level, 48 h; actives raise or lower the signal
Procedure, shortened: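 Cells were plated, cultured 48 h, switched to serum-free induction medium, then dosed in duplicate for 48 h at eight half-log concentrations up to 100 uM. Lysates underwent RNA isolation and TaqMan qRT-PCR; gain or loss versus DMSO was fitted.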

[17] = read-out: Apolipoprotein A-V (APOA5) gene, APOA5 (gene 116519); assay: LTEA_HepaRG_APOA5: Life Technologies and Expression Analysis (LTEA) Assay for Apolipoprotein A-V (APOA5) gene using HepaRG (AID 2283474); conditions: mRNA level, 48 h; actives raise or lower the signal
Procedure, shortened: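 Human liver HepaRG cells are treated 48 h with test chemicals (100 uM top, half-log dilutions, 0.5% DMSO). APOA5 mRNA induction or loss is measured by qRT-PCR relative to vehicle.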

[18] = read-out: Apoptosis regulator Bcl-2 (Homo sapiens) (UniProt P10415); assay: LTEA_HepaRG_BCL2: Life Technologies and Expression Analysis (LTEA) Assay for Bcl-2 gene using HepaRG (AID 2283475); conditions: mRNA level, 48 h; actives raise or lower the signal
Procedure, shortened: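 Differentiated human HepaRG cells in serum-free induction medium exposed 48 h, in duplicate, to 8-point half-log series from 100 uM in 0.5% DMSO. BCL2 mRNA by qRT-PCR (TaqMan/Fluidigm), normalized to ACTB, GAPDH, POLR2A; bidirectional fit against DMSO.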

[19] = read-out: Bcl-2 (BID) gene, BID (gene 637); assay: LTEA_HepaRG_BID: Life Technologies and Expression Analysis (LTEA) Assay for Bcl-2 (BID) gene using HepaRG (AID 2283476); conditions: mRNA level, 48 h; actives raise or lower the signal
Procedure, shortened: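 Gene expression by qRT-PCR in HepaRG cells after 48 h exposure, duplicate wells, eight half-log concentrations topping at 100 uM in 0.5% DMSO. Normalized to ACTB, GAPDH, POLR2A; bidirectional fitting relative to DMSO.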

[20] = CEETOX_H295R_TESTO: CeeTox H295R High-throughput Steroidogenesis Assay for Testosterone (TESTO) (AID 2283457); conditions: actives raise or lower the signal
Procedure, shortened: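 Testosterone synthesis is assessed in human adrenocortical H295R cells after 48 h of chemical exposure, using HPLC-MS/MS of extracted medium. Activity is fitted in both directions against DMSO control.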

Measured: AC50

Apoptosis regulator Bcl-2 (Homo sapiens), sequence (P10415 whole entry, looked up): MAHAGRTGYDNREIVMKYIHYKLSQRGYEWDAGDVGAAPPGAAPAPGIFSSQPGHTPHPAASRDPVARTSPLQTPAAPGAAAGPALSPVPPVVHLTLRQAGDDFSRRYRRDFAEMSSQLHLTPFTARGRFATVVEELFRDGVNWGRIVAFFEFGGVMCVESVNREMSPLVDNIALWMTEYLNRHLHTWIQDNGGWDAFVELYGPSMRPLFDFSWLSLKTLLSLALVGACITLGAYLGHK
Broad substrate specificity ATP-binding cassette transporter ABCG2 (Homo sapiens), sequence (Q9UNQ0 whole entry, looked up): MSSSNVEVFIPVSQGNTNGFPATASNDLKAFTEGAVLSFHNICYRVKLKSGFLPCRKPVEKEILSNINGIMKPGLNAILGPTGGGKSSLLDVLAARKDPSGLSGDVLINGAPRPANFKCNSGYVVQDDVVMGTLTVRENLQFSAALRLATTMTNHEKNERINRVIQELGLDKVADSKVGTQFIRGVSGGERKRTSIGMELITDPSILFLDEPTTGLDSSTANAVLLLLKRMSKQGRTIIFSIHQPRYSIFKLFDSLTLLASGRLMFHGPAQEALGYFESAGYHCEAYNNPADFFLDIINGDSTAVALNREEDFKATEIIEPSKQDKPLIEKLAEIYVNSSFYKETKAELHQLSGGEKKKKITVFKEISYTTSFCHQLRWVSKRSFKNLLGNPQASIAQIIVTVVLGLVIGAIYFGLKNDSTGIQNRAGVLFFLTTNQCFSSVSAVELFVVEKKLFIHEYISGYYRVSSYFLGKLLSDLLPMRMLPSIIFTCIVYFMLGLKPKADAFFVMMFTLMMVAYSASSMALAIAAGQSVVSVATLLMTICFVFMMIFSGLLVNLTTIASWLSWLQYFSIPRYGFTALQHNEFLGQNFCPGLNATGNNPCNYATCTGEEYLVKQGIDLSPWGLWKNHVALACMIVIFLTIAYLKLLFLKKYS

COCCOc1cc2cc(C(=O)NC3CCN(C(C)C)CC3)n(CC(=O)Nc3ccc(Cl)cn3)c2cn1
active: [2] 11.6 µM | [3] 20.6 µM | [5] 45 µM | [6] 59.5 µM | [7] 37.2 µM | [10] 39.4 µM | [15] 65 µM | [16] 15.2 µM | [17] 45 µM
not listed: [20]
inactive: all other assays above

CC[C@H]1CC[C@H](NCc2cc3c(cc2OC)[C@H]2C[C@H]2C(=O)N3C)[C@H](c2ccccc2)N1
active: [7] 50 µM | [11] 75.7 µM | [15] 50 µM | [16] 31.7 µM
not listed: [5] | [12] | [20]
inactive: all other assays above

CC/C(=C\C(=N/O)C(N)=O)C(C)[N+](=O)[O-] (stereo not given)
not listed: [5] | [10] | [20]
inactive: all other assays above

CCCCCCc1ccc(O)cc1O
not listed: [20]
inactive: all other assays above

O=C(O)c1cccc(N(Cc2cccnc2)c2ccc(OC(F)F)c(OC(F)F)c2)c1
active: [3] 50 µM | [6] 90.6 µM | [9] 83.3 µM | [11] 79.9 µM
inactive: all other assays above

O=C1OC(=O)C2C3C=CC(C3)C12 (stereo not given)
not listed: [5] | [12] | [20]
inactive: all other assays above

NC(=O)NO
not listed: [5] | [10] | [18] | [20]
inactive: all other assays above
